Shown is part of a subset that was picked to be rich in hits.
Eya2 phos inh: blocks the phosphatase activity of human Eya2; Potency, µM (highest dose often 76.9 µM), for the others: at the top dose activity, negative = inhibition, hits mostly inhibitors; recombinant Eya2, OMFP fluorescence dephosphorylation (OMFP is methylfluorescein phosphate); O00167; actives 0.006% (n = 330,000); AID 488837; further: on the % scale 0 is the no-effect control and ±100 the full control effect
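Eya2 (0.2 uM) preincubated 10 min at ambient with compound, then OMFP substrate added at 50 uM; 10 min reaction in 50 mM HEPES pH 7.5, 50 mM NaCl, 5 uM MgCl2, 0.05% BSA, 1 mM DTT. Fluorescence read at Ex 485/Em 525 nm.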
p53 reactivation: re-activators of mutant p53 | H1299 p53-A138V BP100-luciferase reporter, luminescence, 24 h | actives 0.063% (n = 320,000) | Potency, µM (series often up to 92.2 µM), for the others: at the highest dose activity change, positive = activation, hits mostly activators; further: % of control where 0% means no effect; nearly all actives have a fitted effect of over 45% in size
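p53-null H1299 cells stably carrying temperature-sensitive p53-A138V and a BP100-luciferase reporter were pinned with compounds (4-point, 1:5 series) and held 24 hrs at 37 deg C. Luminescence was read 10 min after detection reagent.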
USP2a inh: inhibitors of human ubiquitin-specific protease USP2a; Potency, µM (series often up to 38.3 µM), for the others: at the highest dose activity change, negative = inhibition, usual class: inhibitors; USP2 core, Ub-CHOP2 coupled fluorogenic reporter, 485/531; actives 0.01% (n = 330,000);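 further: plate controls were DMSO wells for no effect and full inhibition by NEM control for full effect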
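USP2 core (10nM final) preincubated 30min RT with compound in 20mM Tris-HCl pH 8.0, 2mM CaCl2, 2mM beta-mercaptoethanol, 0.05% CHAPS; 25nM Ub-CHOP2 plus 25nM reporter substrate added, fluorescence (Ex485/Em531) read after 60min.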
Mm-Cpn inhibitor: inhibitors of Methanococcus maripaludis chaperonin TRiC (MmCpn) | Potency, µM (top dose mostly 76.9 µM), inactives show at the highest dose activity, negative = inhibition, most hits filed as inhibitors | purified Mm-Cpn ATPase, ADP Transcreener TR-FRET | AID 504842 | actives 0.031% (n = 330,000); further: on the % scale 0 is the no-effect control and ±100 the full control effect; nearly all actives have a fitted effect of over 80% in size
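ATPase read-out: TR-FRET ADP immunoassay (anti-ADP Eu cryptate vs ADP-d2), ex 320 nm, em 590/665 nm; signal drops as ADP forms. Enzyme 25 nM, ATP 10 uM, 30 min at 37°C after 10 min compound preincubation.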
ClpP mod: qHTS Assay for Activators of ClpP. ATP-dependent Clp protease proteolytic subunit (Bacillus subtilis (strain 168)), P80244. purified B. subtilis ClpP, FRET peptide cleavage, 20 min. Potency, µM (series often up to 57.5 µM), inactives show at the top dose activity change, negative = active. actives 1.9% (n = 340,000). AID 651965, 2013; active means well fitted falling curve with a large enough effect; inconclusive means small, poorly fitted or top-dose-only effect; inactive means no such curve, though single readings can be large or run the other way; further: the source files actives as falling curves though it sought activators and does not explain the sign; nearly all actives have a fitted effect of over 65% in size
Target sequence (P80244 whole entry, looked up): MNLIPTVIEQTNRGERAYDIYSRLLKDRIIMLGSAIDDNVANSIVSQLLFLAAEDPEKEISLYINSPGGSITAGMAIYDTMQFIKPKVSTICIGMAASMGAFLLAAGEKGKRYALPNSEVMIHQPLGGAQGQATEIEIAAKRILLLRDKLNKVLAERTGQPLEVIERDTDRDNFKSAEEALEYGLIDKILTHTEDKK
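Purified B. subtilis ClpP, 10 microg/mL final in Tris/HCl pH8 with KCl, BSA, glycerol and Tween-20, cleaved an Abz/nitrotyrosine-quenched decapeptide. Fluorescence (ex 320, em 430) was read at 0 and 20 min at room temperature. Delta was normalized to 5.8 microM ADEP and DMSO/no-enzyme controls.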
a7 integrin act: integrin-mediated muscular dystrophy alleviation activation | alpha7betagal myoblasts, beta-gal FDG fluorescence, 48 h | Potency, µM (highest dose often 38.3 µM), for inactives: at the top dose activation, hits mostly activators | actives 0.064% (n = 350,000);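 further: 100% = response of the positive control SU9516; nearly all actives have a fitted effect of over 60% in size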
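alpha7betagal+/- myoblasts (passage 13, 250/well) treated 48 h at 37C with compounds at 1:260 dilution of DMSO stock. Lysed, then beta-galactosidase activity read as FDG fluorescence (ex 480/em 540) after 30 min, with pre-read for autofluorescence.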
Starred values were filed as active, the others as inactive; [ ] = another dose, or the depositor's remark. Unless noted, the call rests on the fitted dose curve; in most records, active means well fitted curve in the direction sought with a large enough effect; inconclusive means small, poorly fitted or top-dose-only effect, or another doubt; inactive means no such curve, though single readings can be large; an effect the other way counts as inactive or inconclusive. Potency means the concentration at half of the fitted maximal effect.

CC(C)C(=O)Nc1nc2c(ncn2[C@H]2CC(O)[C@@H](CO)O2)c(=O)[nH]1 (some centres undefined) was read as ClpP mod 0%.
`COc1ccccc1CCn1cnc2c3cc(C)ccc3n(C)c2c1=O` gave Eya2 phos inh 15%, p53 reactivation -2%, USP2a inh -3%, Mm-Cpn inhibitor -1%[15.4 µM], ClpP mod 35µM* and a7 integrin act 18%.
For O=C(Nc1ccc(Cl)c(Cl)c1)C1CCCCC1 the results were Eya2 phos inh -34%, p53 reactivation 4%, USP2a inh 0%, Mm-Cpn inhibitor 1%, ClpP mod 1% and a7 integrin act -13%.
CCOc1ccc(C(=O)NCCc2csc(-c3cccnc3)n2)cc1 was read as ClpP mod -17%.
COc1ccc(C(=O)NCc2c(C)oc(C)c2C(=O)O)cc1 was read as Eya2 phos inh -20%, USP2a inh -1%, Mm-Cpn inhibitor -1%, ClpP mod 16µM* and a7 integrin act 5%.
Screening Cc1cccc(N(Cc2cc3ccc(C)cc3[nH]c2=O)S(=O)(=O)c2ccccc2)c1 returned Eya2 phos inh -4%, p53 reactivation 2%, USP2a inh -1%, Mm-Cpn inhibitor -1%, ClpP mod 25µM* and a7 integrin act 43%.
For COc1cccc(N2CCN(C(=O)Cn3c(-c4cccs4)cc4ccccc43)CC2)c1 the results were ClpP mod 16µM*.
CC(=O)Nc1ccc(NC(=O)CN2C(=O)CC(c3ccco3)Sc3ccccc32)cc1 (centres undefined) was read as ClpP mod -1%.
`CN(C)c1ccc(/C=C\C=C/c2ccnc3ccccc23)cc1` gave ClpP mod -1%.
`CC1=C(C#N)C(c2cccnc2)C2=C(CC(c3ccc(Cl)cc3)CC2=O)N1` (centres undefined) gave Eya2 phos inh -20%, p53 reactivation -4%, USP2a inh -6%, Mm-Cpn inhibitor -3%, ClpP mod 28µM* and a7 integrin act -13%.
Screening C(=C\c1ccnc2ccccc12)/c1cccnc1 returned ClpP mod 2%.
Screening CN(C)c1ccc(/C=C/c2sc3ccccc3[n+]2CCCCI)cc1 returned ClpP mod 1%.
Screening CCCCCn1c(=O)[nH]c2cc(C(=O)O)ccc2c1=O returned Eya2 phos inh -17%, p53 reactivation 4%, USP2a inh -2%, Mm-Cpn inhibitor 1%, ClpP mod 22µM* and a7 integrin act -52%.
Screening CCCC[n+]1c(/C=C/c2ccc(N(C)C)cc2)sc2ccccc21 returned ClpP mod -1%.
For Cc1ccc(C2C3=C(CC(C)(C)CC3=O)Nc3onc(C)c32)cc1 (centres undefined) the results were Eya2 phos inh 3%, p53 reactivation -3%, USP2a inh -1%, Mm-Cpn inhibitor 0%, ClpP mod 32µM* and a7 integrin act -15%.

High-throughput results as filed in PubChem BioAssay.
